# Compound activity: PubChem, several laboratories
# Mdm2-MdmX inh – inhibitors of human Mdm2-MdmX association, primary screen, cell-based, luminescence, split luciferase, SaOS-2, uHTS. Protein Mdm4 (Homo sapiens) + E3 ubiquitin-protein ligase Mdm2 (Homo sapiens), …. SaOS-2 split-luciferase Mdm2/MdmX complementation. inhibition, % at 8 µM. actives 3% (n = 330,000);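 active = inhibition of at least 50% at 8 µM in the primary screen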
# PP1 counter – PP1-alpha phosphatase inhibitors, primary screen, counter-screen for PP5 inhibitor project, biochemical, fluorescence, OMFP substrate, single point; purified PP1alpha; inhibition, % at 6.7 µM; actives 0.9% (n = 320,000); AID 2235, 2010;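 active = inhibition above the mean inhibition of all tested compounds plus 3 SD, computed separately for each screening campaign, cut at about 15% in these data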
# Target sequence (P62136 whole entry, looked up): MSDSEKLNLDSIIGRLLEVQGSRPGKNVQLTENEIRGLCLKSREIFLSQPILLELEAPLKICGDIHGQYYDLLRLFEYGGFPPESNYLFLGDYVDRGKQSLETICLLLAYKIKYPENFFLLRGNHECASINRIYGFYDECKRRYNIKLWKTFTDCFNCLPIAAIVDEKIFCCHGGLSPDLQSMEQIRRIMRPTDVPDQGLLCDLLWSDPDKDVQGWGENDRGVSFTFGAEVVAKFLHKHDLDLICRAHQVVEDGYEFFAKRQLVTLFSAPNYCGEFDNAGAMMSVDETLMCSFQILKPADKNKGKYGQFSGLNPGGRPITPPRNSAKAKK
# CSC inhib – cancer stem cell viability inhibitors, primary screen, luminescence. inhibition, % at 7.5 µM. AID 2717, 2010. actives 1.1% (n = 300,000). cancer stem cell-like cells viability; in the data active = inhibition above about 75%; inconclusive = no clear call, values can overlap the other calls; tested in HMLE shEcad cells
# PP5 inh – PP5 phosphatase inhibitors, primary screen, biochemical, fluorescence; Serine/threonine-protein phosphatase 5 (Homo sapiens), P53041; purified PP5c, OMFP substrate fluorescence; inhibition, % at 6.7 µM; actives 0.18% (n = 320,000);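 active = inhibition above the campaign's mean inhibition across all tested compounds plus 3 SD, cut at about 9.5% in these data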
# Beta cell apopt – inhibitors of cytokine-induced beta cell apoptosis, primary screen, luminescence | actives 0.8% (n = 300,000) | protection from apoptosis, % (test concentration not listed) | INS-1E cytokine-induced death, ATP luminescence, 48 h; percent of positive-control rescue, neutral wells zero;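 active = Every replicate reaches about 75%, or at least half do and their mean reaches it too, limit read from the data; inconclusive = At least half of replicates reach the limit but their mean does not; inactive = Under half of replicates reach the limit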;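 note: higher means more ATP so stronger rescue from cytokine killing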
# Calb FLC – C. albicans growth inhibition with fluconazole, primary screen, CaCi-2 strain, Alamar Blue fluorescence. C. albicans CaCi-2 (fluconazole-resistant clinical isolate) + fluconazole, 48 h. growth inhibition, % (test concentration not listed). actives 0.57% (n = 300,000). AID 1979, 2009;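 active = growth inhibition above about 58% in most replicates, limit read from the data, passing the limit was not always enough; inconclusive = exactly half the replicates above a set limit; inactive = most replicates below a set limit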;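 note: all wells also contain fluconazole at 8 µg/ml as a sub-toxic cotreatment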
# Numbers stand for hits; - = inactive; ? = inconclusive; . = no result given; ! = a repeat was not active. An excerpt weighted towards active compounds, which were near 4.9% of everything screened.
SMILES,Mdm2-MdmX inh,PP1 counter,CSC inhib,PP5 inh,Beta cell apopt,Calb FLC
Cc1ccc(Cl)cc1N1CCN(CC(=O)NC2CCCc3ccccc32)CC1 (configuration not stated),-,-,78,-,-,-
Cc1c(C(=O)N/N=C/c2ccncc2)no[n+]1[O-],-,-,-,-,-,-
S=c1[nH]nc(COc2ccccc2)n1/N=C/C(Cl)=C/c1ccccc1,-,-,142,-,-,-
O=C(CSc1ccc(Cl)cc1)NNC(=O)c1ccncc1,-,.,.,.,.,.
Cc1ccc(S(=O)(=O)Nc2ccc(-c3csc(-c4ccccc4)n3)cc2)cc1,-,-,112,-,-,-
O=C(O)CNC(=O)CC1S/C(=N/N=C2/NC(=O)CS2)NC1=O (configuration not stated),-,-,-,-,-,-
Oc1ccc(/C=N/Nc2ccnc3cc(Cl)ccc23)cc1O,-,-,-,-,-,100
C=CCNC(=S)N/N=C/c1ccc(-c2ccc(OC)cc2)o1,-,-,-,-,-,104
COc1cc(-c2nc3cc(C)ccn3c2NC2CCCCC2)ccc1-c1ccc(C(C)=O)cc1,-,17.7,-,-,-,-
O=C(O)/C=C/C(=O)N1Cc2cc3ccccc3nc2C1,-,-,-,-,-,-
C=CCN(Cc1nc(-c2ccccc2)no1)C(=O)c1ccco1,-,-,-,-,-,-
Cc1ccc(S(=O)(=O)n2c(N)nc3ccccc32)cc1,-,-,-,-,-,-
N#C/C(=C(/O)COc1ccc(Cl)cc1)c1nc2ccccc2s1,-,-,99,-,-,94
COc1ccc(S(=O)(=O)N2CCC(C(=O)NCc3ccncc3)CC2)cc1C,-,-,-,-,-,-
CSc1cc(-c2ccccc2)n(C)c(=O)c1C#N,-,-,-,-,-,104
Cc1cc(C(=O)N/N=C/c2cc(Cl)cc([N+](=O)[O-])c2O)c2ccccc2n1,-,-,-,-,-,79
C=C(C)C(=O)OCC(O)COc1ccc(C(C)(C)c2ccc(OCC(O)COC(=O)C(=C)C)cc2)cc1 (configuration not stated),-,-,-,-,104,.
CCCc1nc2ccccc2c(C(=O)OCC(=O)N2CCc3ccccc32)c1CC,-,-,83,-,-,-
O=C(Nc1nnc(-c2ccncc2)o1)c1ccccc1F,-,-,-,-,-,-
Cc1ccc(C(=O)Nc2ccccc2C(=O)O)cc1S(=O)(=O)NCc1ccccc1,-,-,-,-,-,-
COC(/C(=N/O)c1ccc(Cl)cc1)c1ccccc1 (configuration not stated),-,-,-,-,100,-
CC1CCN(CCc2nc3cc(NC(=O)COc4ccc([N+](=O)[O-])cc4)ccc3n2C)CC1,-,-,-,-,-,-
Cc1cc(C)c2c(N)c(C(=O)Nc3ccccc3Cl)sc2n1,-,17,-,-,-,-
COc1cc(NC(=O)c2ccc([N+](=O)[O-])o2)ccc1NC(=O)c1cccs1,-,-,-,-,78,-
Cc1ccc(S(=O)(=O)Nc2nc(-c3ccccc3)cs2)cc1,-,-,-,-,-,-
SMILES,Mdm2-MdmX inh,PP1 counter,CSC inhib,PP5 inh,Beta cell apopt,Calb FLC
Cc1cc(Nc2nc(Cl)c(Cl)cc2Cl)n(-c2ccccc2)n1,-,-,99,-,-,-
COc1cc2cc(C(=O)N3CCOCC3)cc(-c3ccc(C)cc3)c2cc1OC,-,-,-,-,101,-
CCN(CC)c1ccc(/C=C/C(=O)c2cccnc2)cc1,-,-,-,-,-,92.6
CCN1C(=O)C(NC(C)=O)c2cc(OC)ccc21 (configuration not stated),-,-,-,-,-,.
CC(C)(C)c1ccc(C(=O)CC(Sc2ccc(Cl)cc2)C(=O)O)cc1 (configuration not stated),-,-,79,-,-,-
CC1(C)CC(=O)C2=C(C1)OC1=C(C(=O)CC(C)(C)C1)C2c1cc([N+](=O)[O-])cc([N+](=O)[O-])c1O,-,-,-,-,.,91
CC1COc2ccccc2N1S(=O)(=O)c1ccc(Cl)cc1 (configuration not stated),-,-,-,-,-,-
O=C(NCCCCc1ccccc1)c1ccccc1Cl,-,-,-,-,-,-
Cc1ccc(-c2nc(CS(=O)CC(=O)NCc3ccc4c(c3)OCO4)c(C)o2)cc1 (configuration not stated),-,-,76,-,-,-
CCCCc1ccc(NC(=S)N2CCC(O)CC2)cc1,-,-,-,-,-,-
COc1ccc(OC)c(/C=C/C(=O)Nc2ccc(OC)nc2)c1,-,-,-,-,-,113
COc1cc(/C=N/NC(N)=S)ccc1OCc1ccc(C)cc1,-,-,76,-,-,-
Cc1ccc(NC(=O)COC(=O)C2CC(=O)N(Cc3ccccc3)C2)cc1F (configuration not stated),-,-,-,-,-,-
COc1ccccc1OCC(=O)Nc1cc(C)ccc1NC(=O)c1ccco1,-,-,-,-,-,-
CC1(C)C(/C=C/C=C/C=C/C=C2\N(CCCCS(=O)(=O)O)c3ccc4ccccc4c3C2(C)C)=[N+](CCCCS(=O)(=O)[O-])c2ccc3ccccc3c21,-,59,-,-,-,.
O=C(CC(=O)c1cccc([N+](=O)[O-])c1)Nc1ccccc1Cl,-,-,-,-,-,103
O=C1C(Cl)=C(Nc2ccc3cn[nH]c3c2)C(=O)c2ccccc21,.,-,109,-,110,-
NNC(=O)c1ccc(CSc2cccc3cccnc23)cc1,-,-,-,-,-,-
O=c1[nH]c(C2CCN(S(=O)(=O)c3ccc4c(c3)OCCO4)CC2)nc2c1nnn2Cc1ccccc1,-,.,.,.,.,-
Cc1ccc(S(=O)(=O)NCC(=O)NC2CC2)cc1,-,-,-,-,-,-
O=C(NC12CC3CC(CC(C3)C1)C2)c1ccc(Br)o1,-,-,-,-,-,-
Cc1ccc(NC(=O)c2cc3cc(OC(F)(F)F)ccc3[nH]2)cc1,-,-,-,-,-,-
CCCCn1c(-c2cccc3ccccc23)nc2cc3[nH]c(=O)c(C(C)C)nc3cc21,-,16,-,-,-,-
COc1ccc(C2CC(c3ccccc3)=NN2C(=O)COC(=O)/C=C/c2ccc(O)c(OC)c2)cc1 (configuration not stated),-,-,-,-,-,-
COc1cc(NC(=O)c2cccs2)ccc1NC(=O)Cc1ccccc1,-,-,-,-,-,-
CN(C)c1ccc(/C=C2\CCC/C(=C\c3ccccc3)C2=O)cc1,.,-,86.3,-,-,-
COc1ccccc1OCC(O)Cn1c(=N)n(Cc2ccccc2)c2ccccc21 (configuration not stated),-,-,-,-,-,-
Cc1cc(C(=O)NNc2ccc(F)cc2F)no1,-,-,75,-,-,?
COC(=O)CCC(=O)OC1(C)C(=O)C2=CN(CCc3c[nH]c4ccccc34)C(c3ccc(OC)cc3)=CC2=C(Br)C1=O (configuration not stated),-,-,-,-,-,-
Cc1ccc(-c2ccc(S(=O)(=O)Nc3cccnc3)cc2)cc1,-,16,-,-,.,-
